± gives the standard deviation of the averaged measurements. About 6,200 targets were measured; listed, in parts, are those with the largest changes and a random draw of the rest.
Compound: Nc1ncnc2c1ncn2[C@@H]1O[C@H](COP(=O)(O)OP(=O)(O)NP(=O)(O)O)[C@@H](O)[C@H]1O [adenylyl imidodiphosphate]
Experiment: NP40-soluble protein abundance relative to vehicle (solubility fold change) (ratio); higher = more soluble protein in presence of AMP-PNP
Method in brief: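 Jurkat crude lysate (Dounce-homogenised) was treated with eight concentrations from 0.1 to 10 mM for 10 min at room temperature, then 3 min at 37 °C. It was solubilised with 0.8% NP40 and benzonase (60 min, 4 °C) and ultracentrifuged, and the supernatant was TMT-labelled for LC-MS/MS. Intensities were vsn-normalised, and the value is the fold change against the NP40-processed vehicle per replicate, from three independent experiments.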

Sequence of UniProt O75879 (O75879 whole entry, one chain of several): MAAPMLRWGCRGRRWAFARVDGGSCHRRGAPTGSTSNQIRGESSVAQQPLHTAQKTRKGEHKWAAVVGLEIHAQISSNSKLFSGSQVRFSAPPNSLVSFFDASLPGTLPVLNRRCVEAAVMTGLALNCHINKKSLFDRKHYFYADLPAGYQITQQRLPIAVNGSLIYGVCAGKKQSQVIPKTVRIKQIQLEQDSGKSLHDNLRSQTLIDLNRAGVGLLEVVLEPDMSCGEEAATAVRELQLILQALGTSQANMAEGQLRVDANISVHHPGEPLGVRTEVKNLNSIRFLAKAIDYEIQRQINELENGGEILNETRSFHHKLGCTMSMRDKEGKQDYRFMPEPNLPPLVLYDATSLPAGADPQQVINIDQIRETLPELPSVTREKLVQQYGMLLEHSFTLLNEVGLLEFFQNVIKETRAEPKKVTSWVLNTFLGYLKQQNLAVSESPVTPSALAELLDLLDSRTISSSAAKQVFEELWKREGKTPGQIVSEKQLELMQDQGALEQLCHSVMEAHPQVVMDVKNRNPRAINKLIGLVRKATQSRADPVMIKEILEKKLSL
Sequence of UniProt O43670 (O43670 whole entry, one chain of several): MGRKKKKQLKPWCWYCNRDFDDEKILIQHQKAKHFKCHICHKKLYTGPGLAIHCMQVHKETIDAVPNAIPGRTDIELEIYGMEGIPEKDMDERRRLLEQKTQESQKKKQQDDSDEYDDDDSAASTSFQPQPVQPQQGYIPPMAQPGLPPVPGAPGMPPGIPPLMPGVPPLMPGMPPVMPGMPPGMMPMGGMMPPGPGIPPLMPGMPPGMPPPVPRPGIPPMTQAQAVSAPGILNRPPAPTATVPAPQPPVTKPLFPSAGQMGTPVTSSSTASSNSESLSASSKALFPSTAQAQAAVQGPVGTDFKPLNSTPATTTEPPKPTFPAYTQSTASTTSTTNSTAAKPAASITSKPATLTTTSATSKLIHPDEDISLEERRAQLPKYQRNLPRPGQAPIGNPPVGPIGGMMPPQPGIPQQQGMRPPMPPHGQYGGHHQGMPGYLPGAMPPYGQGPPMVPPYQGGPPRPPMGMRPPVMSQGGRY
Sequence of UniProt O75155 (O75155 whole entry): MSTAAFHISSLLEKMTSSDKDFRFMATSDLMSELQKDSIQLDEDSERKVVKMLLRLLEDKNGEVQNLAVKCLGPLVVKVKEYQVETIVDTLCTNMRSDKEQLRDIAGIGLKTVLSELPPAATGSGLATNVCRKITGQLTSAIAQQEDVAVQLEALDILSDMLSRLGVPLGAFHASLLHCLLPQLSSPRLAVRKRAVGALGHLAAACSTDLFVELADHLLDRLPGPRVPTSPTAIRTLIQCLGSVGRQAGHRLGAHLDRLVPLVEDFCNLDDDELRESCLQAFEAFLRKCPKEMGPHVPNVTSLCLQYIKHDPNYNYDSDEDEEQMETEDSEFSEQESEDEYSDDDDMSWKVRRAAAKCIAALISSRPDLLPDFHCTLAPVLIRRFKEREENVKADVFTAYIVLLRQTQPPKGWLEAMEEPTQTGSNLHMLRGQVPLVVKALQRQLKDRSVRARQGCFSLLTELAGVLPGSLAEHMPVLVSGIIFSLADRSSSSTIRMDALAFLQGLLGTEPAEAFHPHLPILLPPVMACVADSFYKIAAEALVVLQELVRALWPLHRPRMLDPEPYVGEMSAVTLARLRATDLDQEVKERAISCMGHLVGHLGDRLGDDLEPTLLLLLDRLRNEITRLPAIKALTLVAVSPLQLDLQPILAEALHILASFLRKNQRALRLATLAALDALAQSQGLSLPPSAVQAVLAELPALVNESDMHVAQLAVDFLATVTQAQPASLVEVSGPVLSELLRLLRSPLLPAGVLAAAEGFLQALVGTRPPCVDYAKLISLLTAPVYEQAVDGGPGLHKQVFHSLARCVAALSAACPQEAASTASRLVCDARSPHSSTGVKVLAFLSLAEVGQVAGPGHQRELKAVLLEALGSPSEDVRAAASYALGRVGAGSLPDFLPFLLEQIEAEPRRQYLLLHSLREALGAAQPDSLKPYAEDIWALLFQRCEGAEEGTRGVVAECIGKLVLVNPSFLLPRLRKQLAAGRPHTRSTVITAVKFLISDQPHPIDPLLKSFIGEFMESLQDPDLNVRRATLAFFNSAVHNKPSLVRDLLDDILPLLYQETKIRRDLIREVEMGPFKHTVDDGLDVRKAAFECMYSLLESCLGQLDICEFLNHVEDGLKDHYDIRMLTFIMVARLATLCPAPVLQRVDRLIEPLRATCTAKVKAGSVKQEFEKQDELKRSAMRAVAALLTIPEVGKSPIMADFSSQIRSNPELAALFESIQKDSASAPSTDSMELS
Sequence of UniProt Q9NWH9 (Q9NWH9 whole entry, one chain of several): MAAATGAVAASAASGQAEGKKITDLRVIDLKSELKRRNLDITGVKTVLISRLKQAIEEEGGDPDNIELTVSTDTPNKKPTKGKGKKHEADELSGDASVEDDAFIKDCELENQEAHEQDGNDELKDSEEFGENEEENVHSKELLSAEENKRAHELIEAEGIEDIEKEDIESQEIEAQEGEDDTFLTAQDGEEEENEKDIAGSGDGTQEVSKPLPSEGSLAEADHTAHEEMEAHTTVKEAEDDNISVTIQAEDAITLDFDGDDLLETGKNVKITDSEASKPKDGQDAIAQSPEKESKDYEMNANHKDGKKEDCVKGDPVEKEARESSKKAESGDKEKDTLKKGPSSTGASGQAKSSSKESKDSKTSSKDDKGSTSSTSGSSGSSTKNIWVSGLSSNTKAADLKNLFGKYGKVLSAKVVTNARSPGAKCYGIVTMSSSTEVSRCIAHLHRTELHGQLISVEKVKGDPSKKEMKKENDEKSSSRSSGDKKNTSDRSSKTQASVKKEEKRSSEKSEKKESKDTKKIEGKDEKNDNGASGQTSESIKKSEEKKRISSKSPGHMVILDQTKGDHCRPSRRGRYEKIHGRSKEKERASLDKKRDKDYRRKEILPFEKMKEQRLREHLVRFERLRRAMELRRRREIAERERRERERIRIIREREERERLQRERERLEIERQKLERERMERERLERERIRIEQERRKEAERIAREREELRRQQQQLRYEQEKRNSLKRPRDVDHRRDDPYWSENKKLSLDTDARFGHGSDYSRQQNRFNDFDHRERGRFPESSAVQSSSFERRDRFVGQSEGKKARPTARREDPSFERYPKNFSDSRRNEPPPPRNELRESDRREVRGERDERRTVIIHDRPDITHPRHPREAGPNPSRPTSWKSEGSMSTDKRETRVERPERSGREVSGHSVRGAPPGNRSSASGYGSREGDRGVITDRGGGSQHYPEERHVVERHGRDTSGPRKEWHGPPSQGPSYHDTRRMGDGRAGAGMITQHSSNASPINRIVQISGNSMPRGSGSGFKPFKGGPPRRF
Sequence of UniProt Q49A26 (Q49A26 whole entry, one chain of several): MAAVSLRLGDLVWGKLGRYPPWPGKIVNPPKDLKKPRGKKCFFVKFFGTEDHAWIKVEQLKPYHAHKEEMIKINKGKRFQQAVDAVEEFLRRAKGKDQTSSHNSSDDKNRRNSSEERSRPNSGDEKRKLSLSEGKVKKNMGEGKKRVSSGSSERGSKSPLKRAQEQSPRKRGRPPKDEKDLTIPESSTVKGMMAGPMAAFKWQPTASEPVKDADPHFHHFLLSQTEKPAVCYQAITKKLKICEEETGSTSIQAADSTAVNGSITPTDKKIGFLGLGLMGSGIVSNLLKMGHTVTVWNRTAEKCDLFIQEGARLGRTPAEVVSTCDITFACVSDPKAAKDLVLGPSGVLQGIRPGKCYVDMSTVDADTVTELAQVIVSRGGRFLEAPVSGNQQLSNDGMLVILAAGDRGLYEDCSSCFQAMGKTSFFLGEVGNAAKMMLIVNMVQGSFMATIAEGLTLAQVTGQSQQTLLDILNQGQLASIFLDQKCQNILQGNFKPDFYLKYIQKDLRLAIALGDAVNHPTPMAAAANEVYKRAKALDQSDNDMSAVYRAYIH
Sequence of UniProt Q13506 (Q13506 whole entry, one chain of several): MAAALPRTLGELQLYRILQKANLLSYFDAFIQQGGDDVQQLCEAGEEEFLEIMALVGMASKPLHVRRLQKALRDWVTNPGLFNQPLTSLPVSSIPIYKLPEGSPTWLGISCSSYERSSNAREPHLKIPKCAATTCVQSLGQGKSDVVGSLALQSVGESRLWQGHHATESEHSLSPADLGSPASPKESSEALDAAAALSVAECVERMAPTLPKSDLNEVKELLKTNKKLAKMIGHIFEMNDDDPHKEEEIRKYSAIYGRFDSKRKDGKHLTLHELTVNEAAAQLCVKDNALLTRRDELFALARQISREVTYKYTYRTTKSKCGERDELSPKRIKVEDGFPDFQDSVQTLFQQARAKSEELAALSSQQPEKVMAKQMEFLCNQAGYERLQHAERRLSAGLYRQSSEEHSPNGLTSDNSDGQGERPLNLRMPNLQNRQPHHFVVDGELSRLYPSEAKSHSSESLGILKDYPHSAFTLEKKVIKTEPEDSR
Sequence of UniProt A2RU67 (A2RU67 whole entry): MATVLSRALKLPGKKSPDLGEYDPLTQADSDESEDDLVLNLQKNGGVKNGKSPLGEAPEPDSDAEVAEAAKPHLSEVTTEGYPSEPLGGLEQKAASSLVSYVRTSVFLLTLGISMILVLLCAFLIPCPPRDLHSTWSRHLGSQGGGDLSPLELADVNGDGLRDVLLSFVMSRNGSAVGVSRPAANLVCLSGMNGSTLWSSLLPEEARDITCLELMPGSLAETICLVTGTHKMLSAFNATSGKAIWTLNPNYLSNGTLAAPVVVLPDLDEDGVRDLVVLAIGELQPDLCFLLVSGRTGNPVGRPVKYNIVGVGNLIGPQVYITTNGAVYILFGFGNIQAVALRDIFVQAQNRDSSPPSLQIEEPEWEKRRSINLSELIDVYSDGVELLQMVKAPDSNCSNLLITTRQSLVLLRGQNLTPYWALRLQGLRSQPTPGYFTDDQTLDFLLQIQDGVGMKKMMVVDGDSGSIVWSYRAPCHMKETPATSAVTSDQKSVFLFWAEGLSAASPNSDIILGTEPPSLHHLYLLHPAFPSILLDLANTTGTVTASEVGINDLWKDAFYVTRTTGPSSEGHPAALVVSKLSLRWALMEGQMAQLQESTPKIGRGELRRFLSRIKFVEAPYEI

Target	NP40-soluble protein abundance (concentration: 1mM)	NP40-soluble protein abundance (concentration: 2mM)	NP40-soluble protein abundance (concentration: 4mM)	NP40-soluble protein abundance (concentration: 6mM)	NP40-soluble protein abundance (concentration: 8mM)	NP40-soluble protein abundance (concentration: 10mM)
ARPC2 (UniProt O15144)	0.974 ± 0.033	0.896 ± 0.11	0.937 ± 0.023	0.976 ± 0.031	0.994 ± 0.046	0.957 ± 0.048
B0QXZ5|O96015 (UniProt O96015)	1 ± 0.02	1.01 ± 0.047	0.983 ± 0.018	0.998 ± 0.021	0.996 ± 0.019	0.9826 ± 0.0082
E9PJF5|G5E9I4|H0YCF7|Q9HCU9 (UniProt Q9HCU9)	1.03 ± 0.018	1.05 ± 0.04	1.01 ± 0.012	1 ± 0.016	0.989 ± 0.041	1.02 ± 0.051
CCNT1 (UniProt O60563)	1.1 ± 0.051	1.19 ± 0.074	1.21 ± 0.064	1.25 ± 0.12	1.31 ± 0.11	1.4 ± 0.14
G3XAG1|Q96ME7|Q96ME7-3 (UniProt Q96ME7)	1.04 ± 0.064	1.03 ± 0.1	1.17 ± 0.086	1.39 ± 0.083	1.52 ± 0.039	1.64 ± 0.1
H0YHA7|J3QQ67|Q07020|Q07020-2 (UniProt Q07020)	1.02 ± 0.038	0.9774 ± 0.0023	1.01 ± 0.086	0.9115 ± 0.0037	0.766 ± 0.042	1.04 ± 0.082
J3KQH6|P78364 (UniProt P78364)	1.01 ± 0.067	1.01 ± 0.02	1.01 ± 0.018	1.04 ± 0.047	1.03 ± 0.025	1.05 ± 0.032
A0A0A0MQS0|A8MW92|F8W9L8|A8MW92-4 (UniProt A8MW92)	0.995 ± 0.044	1.11 ± 0.088	1.1 ± 0.041	1.15 ± 0.036	1.17 ± 0.081	1.26 ± 0.019
H7BXF5|Q9H0E3-3 (UniProt Q9H0E3)	1.05 ± 0.041	1.09 ± 0.035	1.02 ± 0.03	1.03 ± 0.039	0.993 ± 0.016	1.05 ± 0.057
B8ZZS2|Q13506|Q13506-2 (UniProt Q13506)	0.9966 ± 0.0056	1.02 ± 0.019	0.9788 ± 0.0084	1.024 ± 0.0073	1.01 ± 0.029	1.008 ± 0.0093
F5H7T0|F6RJM5|Q96S38|Q96S38-2 (UniProt Q96S38)	0.999 ± 0.0077	1.02 ± 0.028	1.01 ± 0.034	0.9695 ± 0.004	0.991 ± 0.023	0.965 ± 0.046
E7EQY1|Q96C01 (UniProt Q96C01)	1.01 ± 0.036	1.11 ± 0.07	0.988 ± 0.082	0.991 ± 0.062	0.958 ± 0.062	0.968 ± 0.11
A0A0A0MSY9|Q92800|Q92800-2|Q92800-3|Q92800-4|Q92800-5 (UniProt Q92800)	0.978 ± 0.017	0.97 ± 0.022	0.9794 ± 0.0047	0.994 ± 0.016	0.999 ± 0.019	1.001 ± 0.0058
UniProt O15400|O15400-2	1.01 ± 0.059	1.04 ± 0.1	0.993 ± 0.06	0.992 ± 0.035	0.976 ± 0.039	0.957 ± 0.038
UniProt O14646|O14646-2	1.07 ± 0.052	1.15 ± 0.023	1.23 ± 0.077	1.33 ± 0.14	1.41 ± 0.11	1.49 ± 0.15
SGTA (UniProt O43765)	1.03 ± 0.052	1.15 ± 0.079	0.99 ± 0.03	1.01 ± 0.037	0.943 ± 0.054	1.02 ± 0.085
J3QRS9|O43670|O43670-2|O43670-4|X6R4W8 (UniProt O43670)	1.09 ± 0.073	1.09 ± 0.087	1.15 ± 0.074	1.25 ± 0.065	1.29 ± 0.062	1.34 ± 0.1
N4BP1 (UniProt O75113)	1.01 ± 0.014	1.02 ± 0.039	1.02 ± 0.032	0.979 ± 0.027	0.96 ± 0.012	0.954 ± 0.028
E9PLT2|P17480|P17480-2 (UniProt P17480)	1.08 ± 0.032	1.23 ± 0.06	1.32 ± 0.055	1.47 ± 0.026	1.56 ± 0.027	1.73 ± 0.044
J3KNV1|O60281 (UniProt O60281)	1.02 ± 0.034	1.08 ± 0.024	1.016 ± 0.0028	0.966 ± 0.034	0.968 ± 0.02	0.985 ± 0.041
H0YKD8|P46779 (UniProt P46779)	1.05 ± 0.14	1.02 ± 0.09	1.01 ± 0.13	0.993 ± 0.071	0.919 ± 0.098	1.05 ± 0.16
K7EMM8|Q49A26|Q49A26-2|Q49A26-3|Q49A26-4 (UniProt Q49A26)	1.07 ± 0.062	1.14 ± 0.1	1.16 ± 0.14	1.25 ± 0.17	1.31 ± 0.2	1.47 ± 0.3
J3KPH8|Q8WUI4|Q8WUI4-3|Q8WUI4-4|Q8WUI4-5|Q8WUI4-6|Q8WUI4-7|Q8WUI4-8 (UniProt Q8WUI4)	0.979 ± 0.04	1 ± 0.027	1 ± 0.026	0.98 ± 0.024	0.998 ± 0.067	0.9557 ± 0.0038
E9PDF6|O43795|O43795-2 (UniProt O43795)	2.06 ± 0.29	2.04 ± 0.2	2.31 ± 0.29	2.37 ± 0.28	2.45 ± 0.32	2.39 ± 0.27
DKC1 (UniProt O60832)	1.049 ± 0.0097	1.1 ± 0.057	1.13 ± 0.028	1.21 ± 0.051	1.29 ± 0.046	1.36 ± 0.083

Target	NP40-soluble protein abundance (concentration: 1mM)	NP40-soluble protein abundance (concentration: 2mM)	NP40-soluble protein abundance (concentration: 4mM)	NP40-soluble protein abundance (concentration: 6mM)	NP40-soluble protein abundance (concentration: 8mM)	NP40-soluble protein abundance (concentration: 10mM)
E7EQT4|Q9UKV3-5|S4R3H4|Q9UKV3-3 (UniProt Q9UKV3)	1.05 ± 0.061	1.1 ± 0.021	1.05 ± 0.07	1.03 ± 0.09	0.972 ± 0.04	1.04 ± 0.069
C9J0Q5|C9JE98|C9JFD3|Q9Y618|Q9Y618-3|Q9Y618-4|Q9Y618-5 (UniProt Q9Y618)	1.03 ± 0.0079	1.05 ± 0.04	1.03 ± 0.035	0.969 ± 0.057	0.951 ± 0.02	1.01 ± 0.052
F8VX10|F8VXI8|Q9H9L4 (UniProt Q9H9L4)	1.01 ± 0.014	1.06 ± 0.033	1.05 ± 0.033	1.02 ± 0.066	1.031 ± 0.0027	1.04 ± 0.044
H0YLF3|P61769 (UniProt P61769)	0.99 ± 0.055	0.977 ± 0.084	0.923 ± 0.1	0.879 ± 0.15	0.971 ± 0.035	0.917 ± 0.076
C9JEJ2|H7BZN1|P49585|C9J050 (UniProt P49585)	1.01 ± 0.028	1.02 ± 0.022	1.02 ± 0.015	0.993 ± 0.027	1 ± 0.02	0.996 ± 0.01
C9J2U0|I3L413|P24864|P24864-2|P24864-3 (UniProt P24864)	0.913 ± 0.0092	0.822 ± 0.076	0.935 ± 0.011	0.936 ± 0.032	0.9933 ± 0.0062	0.953 ± 0.07
CAND2 (UniProt O75155)	0.973 ± 0.018	0.942 ± 0.027	0.986 ± 0.045	1 ± 0.066	1.01 ± 0.031	1.02 ± 0.023
H7C5G1|Q2TAA2 (UniProt Q2TAA2)	0.995 ± 0.037	0.975 ± 0.015	0.98 ± 0.028	0.972 ± 0.016	0.965 ± 0.022	0.981 ± 0.028
E7EMP6|Q96FZ2 (UniProt Q96FZ2)	1.06 ± 0.015	1.01 ± 0.032	1.04 ± 0.021	0.9875 ± 0.0043	1.01 ± 0.016	1 ± 0.033
SCO2 (UniProt O43819)	0.972 ± 0.0067	0.949 ± 0.054	0.991 ± 0.04	0.95 ± 0.027	0.936 ± 0.015	0.934 ± 0.045
KPNA4 (UniProt O00629)	1.07 ± 0.029	1.074 ± 0.0097	1.07 ± 0.016	1.03 ± 0.047	1.05 ± 0.051	1.05 ± 0.037
UniProt A2RU67	0.9918 ± 0.004	1.03 ± 0.031	1.02 ± 0.021	1 ± 0.019	1 ± 0.017	1.03 ± 0.016
C5orf51 (UniProt A6NDU8)	1.04 ± 0.014	1.03 ± 0.025	1.01 ± 0.025	0.9735 ± 0.0065	0.953 ± 0.017	0.95 ± 0.05
H0YLE6|Q9NWH9 (UniProt Q9NWH9)	1.05 ± 0.044	1.11 ± 0.083	1.08 ± 0.039	1.12 ± 0.092	1.11 ± 0.094	1.17 ± 0.094
UniProt O60504-2|O60504	1.03 ± 0.013	0.999 ± 0.018	1.04 ± 0.018	1.03 ± 0.029	1.02 ± 0.029	1.02 ± 0.025
K4DI93|Q13620-1 (UniProt Q13620)	0.991 ± 0.011	0.936 ± 0.05	0.9972 ± 0.0076	0.992 ± 0.028	1 ± 0.017	0.995 ± 0.024
B0YIW6|P48444 (UniProt P48444)	0.98 ± 0.015	0.931 ± 0.045	0.949 ± 0.01	0.9391 ± 0.0089	0.9554 ± 0.0037	0.921 ± 0.017
B5MCX3|Q15019|Q15019-2 (UniProt Q15019)	1.027 ± 0.0023	0.997 ± 0.032	1.003 ± 0.0091	0.984 ± 0.026	0.98 ± 0.017	0.952 ± 0.037
D6RAJ6|Q9UKT5|Q9UKT5-2 (UniProt Q9UKT5)	1.01 ± 0.035	0.996 ± 0.032	0.986 ± 0.024	0.975 ± 0.026	0.983 ± 0.035	0.981 ± 0.045
K7EIU8|Q13485 (UniProt Q13485)	0.986 ± 0.065	0.936 ± 0.062	0.99 ± 0.091	1.04 ± 0.084	1.08 ± 0.08	1.03 ± 0.093
A0A0A0MTG1|A0A0G2JIA5|A0A140T8Y0|A0A140TA35|A0A140TA36|A0A140TA40|A0A140TA45|Q5ST30|Q5ST30-4|A0A0G2JL52|B4E0K6|B7ZL25 (UniProt Q5ST30)	1 ± 0.017	0.992 ± 0.051	0.992 ± 0.02	0.98 ± 0.034	0.979 ± 0.022	0.969 ± 0.04
F8VU90|Q9NYL4|Q9NYL4-2 (UniProt Q9NYL4)	1.01 ± 0.042	1.04 ± 0.043	1.07 ± 0.062	0.997 ± 0.031	0.999 ± 0.084	0.994 ± 0.12
D6REA0|O75879 (UniProt O75879)	0.962 ± 0.026	0.9665 ± 0.0091	0.968 ± 0.036	1.03 ± 0.028	0.986 ± 0.038	1.003 ± 0.0032
C9JYN0|Q16563-2|Q16563 (UniProt Q16563)	1.01 ± 0.015	1.06 ± 0.12	1.05 ± 0.042	1.12 ± 0.12	1.12 ± 0.057	1.14 ± 0.17
G5E994|Q5VW38|Q5VW38-2 (UniProt Q5VW38)	1.026 ± 0.0089	1.01 ± 0.018	0.976 ± 0.02	0.983 ± 0.024	1.01 ± 0.021	1.018 ± 0.0091

— the supplement of paper PMC6411743
